Results published in PubChem BioAssay (EPA / NIEHS).
Records with an inconclusive call do not appear. Some structures have more than one record in an assay (separate samples or runs), and their calls can disagree. The source made the active and inactive calls. How the source made its calls: active means hit-call score of the fitted dose curve at least 0.9, where 1 is the maximum; inconclusive means response in the unintended direction; inactive means score below 0.9.

Tested on: not listed separately
Experiment: TOX21_p53_BLA_p2_viability: Viability Assessment in the Tox21 HCT-116 p53 Agonism Beta-lactamase Assay, Phase 2 (AID 2283591);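 further: actives lower the ATP signal meaning cytotoxicity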
How it was run: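 HCT116 p53-bla cells, 4000/well, dosed after 5 h plating (217-fold dilution of DMSO stocks) and incubated 16 h at 37C. Viability taken as cellular ATP by CellTiter-Glo luminescence after 30 min RT; signal loss marks cytotoxicity.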

| SMILES | outcome |
| --- | --- |
| CC(=O)OC(C)(C)C | inactive |
| [O-]/[N+](=N\O)c1ccccc1 | inactive |
| CC(CO)c1ccccc1 (stereo not drawn) | inactive |
| CC1=CCC(C(C)(C)O)CC1 (stereo not drawn) | inactive |
| CC(C)(CO)CO | inactive |
| CCCCCCCCOS(=O)(=O)O | inactive |
| NCCCOCCOCCOCCCN | inactive |
| COC(=O)c1cccc(C(=O)OC)c1 | inactive |
| O=C(O)c1ccco1 | inactive |
| CCC(C)(C)C1CCC(=O)CC1 | inactive |
| NCCN1CCNCC1 | inactive |
| CC(=O)Oc1c(C)c(C)c2c(c1C)CC[C@@](C)(CCC[C@H](C)CCC[C@H](C)CCCC(C)C)O2 | inactive |
| CCC(C)COC(=O)CC(C)C (stereo not drawn) | inactive |

Molecular target: Cellular tumor antigen p53 (Homo sapiens) (UniProt P04637)
Sequence (P04637 whole entry, looked up): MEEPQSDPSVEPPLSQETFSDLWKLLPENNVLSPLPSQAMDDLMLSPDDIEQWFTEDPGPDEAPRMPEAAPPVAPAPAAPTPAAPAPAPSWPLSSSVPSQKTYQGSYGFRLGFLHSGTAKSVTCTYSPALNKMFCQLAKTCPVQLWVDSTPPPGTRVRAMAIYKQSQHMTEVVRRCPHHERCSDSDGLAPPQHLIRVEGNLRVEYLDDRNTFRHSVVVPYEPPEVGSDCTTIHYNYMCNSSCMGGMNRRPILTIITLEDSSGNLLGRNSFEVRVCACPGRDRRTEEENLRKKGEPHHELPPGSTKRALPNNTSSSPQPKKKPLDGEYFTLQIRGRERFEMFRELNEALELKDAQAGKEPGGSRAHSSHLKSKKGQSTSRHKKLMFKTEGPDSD
Experiment: TOX21_p53_BLA_p2_ratio: Tox21 HCT-116 p53 Agonism Beta-lactamase Assay, Ratio, Phase 2 (AID 2283592)
How it was run: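 Readout: blue/green (460/530 nm) FRET emission ratio after 2 h CCF4-AM loading at room temperature, excitation 405 nm. HCT116 p53 bla cells, 16 h compound exposure at 37C, 5% CO2; agonist direction fitted against DMSO baseline.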

| SMILES | outcome | AC50 |
| --- | --- | --- |
| COc1ccc(C(C)=O)cc1 | inactive |  |
| CC(=O)OC(C)(C)C | inactive |  |
| [O-]/[N+](=N\O)c1ccccc1 | inactive |  |
| CC(CO)c1ccccc1 (stereo not drawn) | inactive |  |
| CC1=CCC(C(C)(C)O)CC1 (stereo not drawn) | inactive |  |
| CC(C)(CO)CO | inactive |  |
| CC(C)(O)CCc1ccccc1 | inactive |  |
| CCCCCCCCOS(=O)(=O)O | inactive |  |
| NCCCOCCOCCOCCCN | inactive |  |
| COC(=O)c1cccc(C(=O)OC)c1 | inactive |  |
| CCCCN(CCCC)CCCCCCN(CCCC)CCCC | inactive |  |
| O=C(O)c1ccco1 | inactive |  |
| CCC(C)(C)C1CCC(=O)CC1 | inactive |  |
| CC1(C)CC(=O)CC(C)(C)N1 | inactive |  |
| CC(C)(O)C(=O)c1ccc(OCCO)cc1 | inactive |  |
| NCCN1CCNCC1 | inactive | 0.307 nM (active) |
| CCCO | inactive |  |
| CC(=O)Oc1c(C)c(C)c2c(c1C)CC[C@@](C)(CCC[C@H](C)CCC[C@H](C)CCCC(C)C)O2 | inactive |  |
| C/C=C(\C)C(=O)OC/C=C(\C)CCC=C(C)C | inactive |  |
| CCC(C)COC(=O)CC(C)C (stereo not drawn) | inactive |  |

Tested on: not listed separately
Experiment: TOX21_p53_BLA_p3_viability: Viability Assessment in the Tox21 HCT-116 p53 Agonism Beta-lactamase Assay, Phase 3 (AID 2283593);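 further: cells exposed to compound for 16 h before reading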
How it was run: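 HCT116 cells, 4000/well, dosed 5 h after plating by pin transfer (217-fold dilution from DMSO stock) and incubated 16 h at 37C, 5% CO2. Viability read as ATP luminescence with CellTiter-Glo after 30 min at room temperature.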

| SMILES | outcome |
| --- | --- |
| [O-]/[N+](=N\O)c1ccccc1 | inactive |
| CC(CO)c1ccccc1 (stereo not drawn) | inactive |
| CCCCN(CCO)CCO | inactive |
| CC1=CCC(C(C)(C)O)CC1 (stereo not drawn) | inactive |
| O=S1(=O)CC=CC1 | inactive |
| CC(C)(CO)CO | inactive |
| C=CC(=O)OCCCCCC | inactive |
| C=CC(C)CCCC(C)(C)O (stereo not drawn) | inactive |
| CCCCCCCCOS(=O)(=O)O | inactive |
| NCCCOCCOCCOCCCN | inactive |
| COC(=O)c1cccc(C(=O)OC)c1 | inactive |
| CCOc1ccc(NC(C)=O)cc1 | inactive |
| CCCCCCCCCCCCN1CCOCC1 | inactive |
| O=C(O)c1ccco1 | inactive |
| CC(C)C(=O)c1ccccc1 | inactive |
| CCC(C)(C)C1CCC(=O)CC1 | inactive |
| CC1=CC[C@@H]2C[C@H]1C2(C)C | inactive |
| CC(=O)C1=C(C)[C@@H]2C[C@@]3(C1)[C@H](C)CC[C@H]3C2(C)C | inactive |
| NCCN1CCNCC1 | inactive |
| CC(=O)Oc1c(C)c(C)c2c(c1C)CC[C@@](C)(CCC[C@H](C)CCC[C@H](C)CCCC(C)C)O2 | inactive |
| CCC(C)COC(=O)CC(C)C (stereo not drawn) | inactive |

Molecular target: Cellular tumor antigen p53 (Homo sapiens) (UniProt P04637)
Experiment: TOX21_p53_BLA_p3_ratio: Tox21 HCT-116 p53 Agonism Beta-lactamase Assay, Ratio, Phase 3 (AID 2283596)
How it was run: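 Cells were seeded at 4000/well, rested 5 h at 37C, then dosed with DMSO compound solutions (217-fold dilution) for 16 h. CCF4-AM substrate was loaded for 2 h at room temperature, and the 460/530 nm emission ratio was fitted for gain of signal versus DMSO.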

| SMILES | outcome |
| --- | --- |
| CC(=O)CCc1ccc(O)cc1 | inactive |
| [O-]/[N+](=N\O)c1ccccc1 | inactive |
| CCCCCCCCCOS(=O)(=O)O | inactive |
| CC(CO)c1ccccc1 (stereo not drawn) | inactive |
| CCCCN(CCO)CCO | inactive |
| CC1=CCC(C(C)(C)O)CC1 (stereo not drawn) | inactive |
| O=S1(=O)CC=CC1 | inactive |
| CC(C)(CO)CO | inactive |
| CC(C)(O)CCc1ccccc1 | inactive |
| C=CC(=O)OCCCCCC | inactive |
| C=CC(C)CCCC(C)(C)O (stereo not drawn) | inactive |
| NCCCOCCOCCOCCCN | inactive |
| COC(=O)c1cccc(C(=O)OC)c1 | inactive |
| CCCCN(CCCC)CCCCCCN(CCCC)CCCC | inactive |
| CCOc1ccc(NC(C)=O)cc1 | inactive |
| CCCCCCCCCCCCN1CCOCC1 | inactive |
| O=C(O)c1ccco1 | inactive |
| CC(C)C(=O)c1ccccc1 | inactive |
| CCC(C)(C)C1CCC(=O)CC1 | inactive |
| CC1(C)CC(=O)CC(C)(C)N1 | inactive |
| CC(C)(O)C(=O)c1ccc(OCCO)cc1 | inactive |
| CC(=O)C1=C(C)[C@@H]2C[C@@]3(C1)[C@H](C)CC[C@H]3C2(C)C | inactive |
| NCCN1CCNCC1 | inactive |
| CCCO | inactive |
| CC(=O)Oc1c(C)c(C)c2c(c1C)CC[C@@](C)(CCC[C@H](C)CCC[C@H](C)CCCC(C)C)O2 | inactive |
| C/C=C(\C)C(=O)OC/C=C(\C)CCC=C(C)C | inactive |
| CC(=O)CC(C)(C)C1CCCCC1 | inactive |
| CCC(C)COC(=O)CC(C)C (stereo not drawn) | inactive |
| CCCc1ccc(N)cc1 | inactive |

Tested on: not listed separately
Experiment: TOX21_p53_BLA_p4_viability: Viability Assessment in the Tox21 HCT-116 p53 Agonism Beta-lactamase Assay, Phase 4 (AID 2283597);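 further: hits lower the luminescence signal meaning cytotoxicity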
How it was run: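 ATP content by CellTiter-Glo luminescence, 30 min RT, read after the beta-lactamase ratio step. Cells: HCT116, 4000/well, compound added after 5 h, exposure 16 h at 37C. Signal loss = reduced viability.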

| SMILES | outcome | AC50 |
| --- | --- | --- |
| CC(=O)CCc1ccc(O)cc1 | inactive |  |
| [O-]/[N+](=N\O)c1ccccc1 | inactive |  |
| CCCCCCCCCOS(=O)(=O)O | inactive |  |
| CC(CO)c1ccccc1 (stereo not drawn) | inactive |  |
| CC1=CCC(C(C)(C)O)CC1 (stereo not drawn) | inactive |  |
| O=S1(=O)CC=CC1 | inactive |  |
| CC(C)(CO)CO | inactive |  |
| C=CC(=O)OCCCCCC | inactive |  |
| C=CC(C)CCCC(C)(C)O (stereo not drawn) | inactive |  |
| NCCCOCCOCCOCCCN | inactive |  |
| CCCCCCCCCCOC(=O)c1ccccc1C(=O)OCCCCCCCC | inactive |  |
| COC(=O)c1cccc(C(=O)OC)c1 | inactive |  |
| CCOc1ccc(NC(C)=O)cc1 | inactive |  |
| CC(=O)c1ccc2ccccc2c1 | inactive |  |
| CC1(C)CC(=O)CC(C)(C)N1 | inactive |  |
| CC1=CC[C@@H]2C[C@H]1C2(C)C | inactive |  |
| NCCN1CCNCC1 | inactive |  |
| CCCO | inactive |  |
| C=C(C)C(=O)OCCC(C)OC(=O)C(=C)C (stereo not drawn) | inactive |  |
| CC(=O)Oc1c(C)c(C)c2c(c1C)CC[C@@](C)(CCC[C@H](C)CCC[C@H](C)CCCC(C)C)O2 | inactive |  |
| CCCO[Si](OCCC)(OCCC)OCCC | inactive |  |
| CC(=O)CC(C)(C)C1CCCCC1 | inactive |  |
| CCC(C)COC(=O)CC(C)C (stereo not drawn) |  | 46.1 µM (active) |
| CCCc1ccc(N)cc1 | inactive |  |
